Source: the supplement of paper PMC8253809

The compounds below were run on DIPGX7 (H3.3 K27M diffuse intrinsic pontine glioma line) (assay: growth inhibition (% activity, log2 RLU normalised to DMSO / staurosporine); higher = more growth inhibition). Conditions: 33 µM.
Summary of the method: (§1)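 The growth-inhibition value is the median over replicates. pHGG cell lines and H9-derived neural stem cells on Geltrex-coated 384-well plates received approved drugs by pin tool at a single final concentration of about 33 μM, in triplicate, for 7 days at 37 °C, 5% CO2. CellTiter-Glo luminescence was log2-transformed and normalised per plate to % activity between solvent and positive control wells.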

In order of rising growth inhibition:
1. N[C@@H]1CCCCN(c2c(F)cc3c(=O)c(C(=O)O)cn(C4CC4)c3c2Cl)C1  -2%
2. COc1nc(C)nc(Cl)c1NC1=NCCN1  -1.95%
3. CCCCCN(C)CCC(O)(P(=O)(O)O)P(=O)(O)O  -1.48%
4. O=C(O)CCc1nc(-c2ccccc2)c(-c2ccccc2)o1  -1.35%
5. [O-][n+]1cccc(CO)c1  -0.893%
6. CC(C)(Oc1ccc(Cl)cc1)C(=O)O  -0.722%
7. CC=CC1=C(C(=O)O)N2C(=O)[C@@H](NC(=O)[C@H](N)c3ccc(O)cc3)[C@H]2SC1  -0.595%
8. CNC(=C[N+](=O)[O-])NCCSCc1csc(CN(C)C)n1  -0.581%
9. CCOc1ccccc1OC(c1ccccc1)C1CNCCO1 (stereo not drawn)  -0.477%
10. CC(C(=O)O)c1ccc(C(=O)c2cccs2)cc1 (stereo not drawn)  -0.391%
11. Cc1cccc(Nc2ccncc2S(=O)(=O)NC(=O)NC(C)C)c1  -0.371%
12. NC(=O)CC[C@H](N)C(=O)O  -0.27%
13. N#Cc1ccc(C(c2ccc(C#N)cc2)n2cncn2)cc1  -0.157%
14. CN(C/C=C/c1ccccc1)Cc1cccc2ccccc12  -0.0716%
15. Cc1ccc(C)c(OCCCC(C)(C)C(=O)O)c1  0.0111%
16. COc1ccc(-n2nc(C(N)=O)c3c2C(=O)N(c2ccc(N4CCCCC4=O)cc2)CC3)cc1  0.291%
17. C[C@@H](c1ncncc1F)[C@](O)(Cn1cncn1)c1ccc(F)cc1F  0.392%
18. Nc1ccc(/N=N/c2ccccc2)c(N)n1  0.481%
19. NC12CC3CC(CC(C3)C1)C2  0.524%
20. CCN(CC)C(=O)C1(c2ccccc2)CC1CN (stereo not drawn)  0.852%
21. CCCc1nn(C)c2c(=O)[nH]c(-c3cc(S(=O)(=O)N4CCN(C)CC4)ccc3OCC)nc12  0.899%
22. C[C@H](Cc1cc2c(c(C(N)=O)c1)N(CCCO)CC2)NCCOc1ccccc1OCC(F)(F)F  0.991%
23. CCC(NC(C)C)C(O)c1ccc(O)c(O)c1 (stereo not drawn)  1.03%
24. COc1ccc2cc(CCC(C)=O)ccc2c1  1.11%
25. O=C1[C@@H]2[C@H]3CC[C@H](C3)[C@@H]2C(=O)N1C[C@@H]1CCCC[C@H]1CN1CCN(c2nsc3ccccc23)CC1  1.18%
26. N[C@@H](Cc1cc(I)c(Oc2ccc(O)c(I)c2)c(I)c1)C(=O)O  1.41%
27. CC(=O)OCC(=O)[C@@]1(O)[C@H](C)C[C@H]2[C@@H]3CCC4=CC(=O)C=C[C@]4(C)[C@@]3(F)[C@@H](O)C[C@@]21C  1.89%
28. Cn1c(=O)c2c(ncn2CC(O)CO)n(C)c1=O (stereo not drawn)  1.95%
29. COC(=O)C1=C(C)NC(C)=C(C(=O)OC2CCCN(Cc3ccccc3)C2)C1c1cccc([N+](=O)[O-])c1 (stereo not drawn)  2.15%
30. CC(C)OC(=O)C(C)(C)Oc1ccc(C(=O)c2ccc(Cl)cc2)cc1  2.17%
31. NCCC(O)(P(=O)(O)O)P(=O)(O)O  2.33%
32. N=C(N)NCCN1CCCCCCC1  2.35%
33. CC(=O)S[C@@H]1CC2=CC(=O)CC[C@]2(C)[C@H]2CC[C@@]3(C)[C@@H](CC[C@@]34CCC(=O)O4)[C@H]12  2.4%
34. Cc1nc(Nc2ncc(C(=O)Nc3c(C)cccc3Cl)s2)cc(N2CCN(CCO)CC2)n1  2.53%
35. O=C([O-])[C@H](O)[C@@H](O)[C@H](O)[C@H](O)CO.[Na+]  2.56%
36. COc1cc(NS(=O)(=O)c2ccc(N)cc2)nc(OC)n1  2.92%
37. CCN(CC)C(=S)SSC(=S)N(CC)CC  5.8%
38. CO[C@H]1C(=O)[C@]2(C)[C@@H](OC)C[C@H]3OC[C@@]3(OC(C)=O)[C@H]2[C@H](OC(=O)c2ccccc2)[C@]2(O)C[C@H](OC(=O)[C@H](O)[C@@H](NC(=O)OC(C)(C)C)c3ccccc3)C(C)=C1C2(C)C  8.93%
39. CN(C)C/C=C/C(=O)Nc1cc2c(Nc3ccc(F)c(Cl)c3)ncnc2cc1O[C@H]1CCOC1  29.6%

What follows are compounds tested on DIPGX9 (diffuse intrinsic pontine glioma line) in the same assay as above. Conditions: 33 µM.
Summary of the method: as §1

In order of rising growth inhibition:
1. Nc1ccc(/N=N/c2ccccc2)c(N)n1  -3.38%
2. COc1ccc2cc(CCC(C)=O)ccc2c1  -2.24%
3. N[C@@H]1CCCCN(c2c(F)cc3c(=O)c(C(=O)O)cn(C4CC4)c3c2Cl)C1  -1.55%
4. CC(C)(Oc1ccc(Cl)cc1)C(=O)O  -1.38%
5. O=C(O)CCc1nc(-c2ccccc2)c(-c2ccccc2)o1  -1.33%
6. COc1nc(C)nc(Cl)c1NC1=NCCN1  -1.31%
7. O=C1[C@@H]2[C@H]3CC[C@H](C3)[C@@H]2C(=O)N1C[C@@H]1CCCC[C@H]1CN1CCN(c2nsc3ccccc23)CC1  -1.28%
8. CCCCCN(C)CCC(O)(P(=O)(O)O)P(=O)(O)O  -0.821%
9. CC(C(=O)O)c1ccc(C(=O)c2cccs2)cc1 (stereo not drawn)  -0.699%
10. C[C@H](Cc1cc2c(c(C(N)=O)c1)N(CCCO)CC2)NCCOc1ccccc1OCC(F)(F)F  -0.478%
11. [O-][n+]1cccc(CO)c1  -0.317%
12. N#Cc1ccc(C(c2ccc(C#N)cc2)n2cncn2)cc1  -0.262%
13. Cc1cccc(Nc2ccncc2S(=O)(=O)NC(=O)NC(C)C)c1  -0.205%
14. CCCc1nn(C)c2c(=O)[nH]c(-c3cc(S(=O)(=O)N4CCN(C)CC4)ccc3OCC)nc12  -0.0138%
15. NCCC(O)(P(=O)(O)O)P(=O)(O)O  0.0373%
16. CNC(=C[N+](=O)[O-])NCCSCc1csc(CN(C)C)n1  0.0593%
17. C[C@@H](c1ncncc1F)[C@](O)(Cn1cncn1)c1ccc(F)cc1F  0.104%
18. NC(=O)CC[C@H](N)C(=O)O  0.17%
19. CC=CC1=C(C(=O)O)N2C(=O)[C@@H](NC(=O)[C@H](N)c3ccc(O)cc3)[C@H]2SC1  0.543%
20. COc1ccc(-n2nc(C(N)=O)c3c2C(=O)N(c2ccc(N4CCCCC4=O)cc2)CC3)cc1  0.547%
21. CCN(CC)C(=O)C1(c2ccccc2)CC1CN (stereo not drawn)  0.846%
22. Cc1ccc(C)c(OCCCC(C)(C)C(=O)O)c1  0.88%
23. NC12CC3CC(CC(C3)C1)C2  0.931%
24. O=C([O-])[C@H](O)[C@@H](O)[C@H](O)[C@H](O)CO.[Na+]  1.18%
25. Cn1c(=O)c2c(ncn2CC(O)CO)n(C)c1=O (stereo not drawn)  1.42%
26. COc1cc(NS(=O)(=O)c2ccc(N)cc2)nc(OC)n1  1.55%
27. CC(=O)S[C@@H]1CC2=CC(=O)CC[C@]2(C)[C@H]2CC[C@@]3(C)[C@@H](CC[C@@]34CCC(=O)O4)[C@H]12  1.65%
28. N=C(N)NCCN1CCCCCCC1  1.9%
29. CN(C/C=C/c1ccccc1)Cc1cccc2ccccc12  1.9%
30. CCOc1ccccc1OC(c1ccccc1)C1CNCCO1 (stereo not drawn)  1.96%
31. CCC(NC(C)C)C(O)c1ccc(O)c(O)c1 (stereo not drawn)  1.97%
32. N[C@@H](Cc1cc(I)c(Oc2ccc(O)c(I)c2)c(I)c1)C(=O)O  2.64%
33. CC(C)OC(=O)C(C)(C)Oc1ccc(C(=O)c2ccc(Cl)cc2)cc1  2.82%
34. COC(=O)C1=C(C)NC(C)=C(C(=O)OC2CCCN(Cc3ccccc3)C2)C1c1cccc([N+](=O)[O-])c1 (stereo not drawn)  3.22%
35. CC(=O)OCC(=O)[C@@]1(O)[C@H](C)C[C@H]2[C@@H]3CCC4=CC(=O)C=C[C@]4(C)[C@@]3(F)[C@@H](O)C[C@@]21C  6.29%
36. CCN(CC)C(=S)SSC(=S)N(CC)CC  10.8%
37. Cc1nc(Nc2ncc(C(=O)Nc3c(C)cccc3Cl)s2)cc(N2CCN(CCO)CC2)n1  12.4%
38. CN(C)C/C=C/C(=O)Nc1cc2c(Nc3ccc(F)c(Cl)c3)ncnc2cc1O[C@H]1CCOC1  14.3%
39. CO[C@H]1C(=O)[C@]2(C)[C@@H](OC)C[C@H]3OC[C@@]3(OC(C)=O)[C@H]2[C@H](OC(=O)c2ccccc2)[C@]2(O)C[C@H](OC(=O)[C@H](O)[C@@H](NC(=O)OC(C)(C)C)c3ccccc3)C(C)=C1C2(C)C  18.4%
